This is an account of results in PubChem BioAssay (NCATS).

Experiment in all cases: qHTS profiling for inhibitors of Plasmodium falciparum proliferation (AID 504749); also: nearly all actives have a fitted effect of over 60% in size
Conditions in all cases: P. falciparum in erythrocytes, SYBR Green DNA, 72 h; series mostly up to 28.7 µM
For orientation: In qHTS, concentration-response curves come from the screen itself.

One assay relates to 7G8. A digest of the protocol: (§1)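 Three-day growth assay of blood-stage parasites in erythrocytes (0.3% parasitemia, 2.5% hematocrit) at 37 C, 5% CO2, quantified by SYBR Green DNA staining after overnight detergent lysis.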
In another assay the test system is AA1029. An outline of the steps:
as §1

The test system of a further assay is AS120. A digest of the protocol:
as §1

In a further assay the test system is ATS189. A digest of the protocol:
as §1

Another assay has as its system CP191. A digest of the protocol: as §1
The subject of another assay is CP201. An outline of the steps:
as §1

In the next assay the test system is CP203. An outline of the steps:
as §1

A further assay concerns CP211. A digest of the protocol:
as §1

The subject of a further assay is CP217. An outline of the steps: as §1
The test system of a further assay is CP237. An outline of the steps: as §1
A further assay has as its system CP250. A digest of the protocol: as §1
For the next assay, the system named is CP252. A digest of the protocol: as §1
The test system of the next assay is ATS95. An outline of the steps:
as §1

For another assay, the system named is C2A. A digest of the protocol:
as §1

The next assay concerns CP185. An outline of the steps:
as §1

A further assay has as its system CP192. An outline of the steps:
as §1

Another assay concerns CP194. An outline of the steps: as §1
For a further assay, the system named is CP215. A digest of the protocol:
as §1

The next assay concerns CP238. A digest of the protocol:
as §1

A further assay deals with CP247. An outline of the steps:
as §1

Results filed as inconclusive are left out. Calls of active or inactive are those of the source. Calls follow the shape of the dose curve; as a rule, active = well fitted inhibition curve with a large enough effect; inconclusive = small, poorly fitted or top-dose-only effect; inactive = flat fitted curve, though single readings scatter.
Potency is read from the fitted curve at half-maximal effect.

Regarding `CCC(=O)c1ccc2c(c1)N(CCCN1CCN(CCO)CC1)c1ccccc1S2`, the Potency with 7G8 was 11.2 µM (active); with AA1029 it was 12.6 µM (active); with AS120 it was 12.6 µM (active); in the assay with ATS189, 12.6 µM (active); in the assay with CP191, 5.62 µM (active); in the assay with CP201, 15.1 µM (active). Also, the Potency was 15.1 µM (active) with CP203; 13.5 µM (active) in the assay with CP211; 8.91 µM (active) in the assay with CP217; 7.94 µM (active) in the assay on CP237; 8.91 µM (active) with CP250; 11.2 µM (active) with CP252.

`CC(=O)Nc1c(I)c(C(=O)O)c(I)c(N(C)C(C)=O)c1I`: the Potency result in the assay on 7G8, in the assay on AA1029, in the assay with ATS189, in the assay with ATS95, with C2A and in the assay on CP185 was “inactive” each time. Further, the Potency entry in the assay on CP191, with CP192, in the assay with CP194, in the assay with CP201, with CP203 and in the assay on CP211 was “inactive” each time. Further, the Potency entry in the assay with CP215, in the assay with CP217, in the assay on CP237, in the assay with CP238, with CP247 and in the assay with CP250 was “inactive” throughout. In the assay with CP252, the Potency entry is “inactive”.

Regarding `C=CC[N+]1([C@H]2C[C@H]3[C@@H]4CC[C@H]5C[C@H](O)[C@@H](N6CCOCC6)C[C@]5(C)[C@H]4CC[C@]3(C)[C@H]2OC(C)=O)CCCC1`, the Potency in the assay with AA1029 is 11.2 µM (active).

As to `N#Cc1ccc2c(c1)N(CCCN1CCC(O)CC1)c1ccccc1S2`, the Potency is 12.6 µM (active) in the assay with 7G8 and 11.2 µM (active) with AA1029. For the same compound, the Potency result in the assay on C2A, with CP192, in the assay on CP217 and in the assay with CP252 was “inactive” in each case.

Turning to `N[C@@H](Cc1cc(I)c(Oc2ccc(O)c(I)c2)c(I)c1)C(=O)O`, the Potency in the assay with 7G8 was 12.6 µM (active). Also, the Potency result in the assay with C2A, with CP185, in the assay with CP192, in the assay on CP201, in the assay on CP211 and in the assay on CP238 was “inactive” throughout.

With `CCOC(=O)Cc1ccc(-c2ccccc2)cc1`, the Potency result in the assay on 7G8, in the assay with AS120, in the assay with ATS189, in the assay with ATS95, in the assay with C2A and with CP185 was “inactive” throughout. The Potency result in the assay with CP194, with CP201, in the assay on CP203, in the assay with CP211, with CP215 and in the assay on CP217 was “inactive” each time. Also, the Potency result with CP237, in the assay on CP238, in the assay with CP247 and in the assay on CP250 was “inactive” each time.

Consider `CN(C)CCCSc1ccccc1NC(=O)/C=C/c1ccccc1`, for which the Potency result in the assay with 7G8, in the assay on AS120, in the assay on ATS189, in the assay with ATS95, in the assay with C2A and in the assay on CP185 was “inactive” in each case. Further, the Potency entry with CP191, in the assay with CP192, in the assay on CP194, with CP201, in the assay on CP203 and in the assay on CP211 was “inactive” each time. The Potency entry in the assay on CP215, with CP217, with CP238, in the assay on CP247, in the assay on CP250 and in the assay with CP252 was “inactive” each time.

For the compound `Cc1ccc(S(=O)(=O)O)cc1C`, the Potency result in the assay with 7G8, in the assay with AA1029, in the assay on AS120, in the assay with ATS189, in the assay with C2A and with CP185 was “inactive” each time. Moreover, the Potency entry with CP191, with CP192, in the assay on CP194, with CP201, in the assay on CP203 and in the assay with CP211 was “inactive” in each case. For the same compound, the Potency result with CP215, in the assay on CP217, in the assay with CP237, with CP238, with CP247 and with CP250 was “inactive” in each case. For the same compound, the Potency result with CP252 was “inactive”.

As for `C/C=C/C=C/C(=O)O`, the Potency entry with 7G8, in the assay on AA1029, with AS120, in the assay with ATS189, in the assay with C2A and in the assay with CP185 was “inactive” each time. The Potency result with CP191, in the assay on CP192, in the assay on CP201, in the assay with CP203, in the assay on CP211 and in the assay with CP217 was “inactive” throughout. Moreover, the Potency result in the assay on CP237, in the assay on CP238, in the assay on CP247, with CP250 and in the assay on CP252 was “inactive” each time.

Take `CN1CCCC(CN2c3ccccc3Sc3ccccc32)C1` (stereo not given): the Potency in the assay on 7G8 is 11.2 µM (active); in the assay with AA1029, 10 µM (active); in the assay on AS120 it was 12.6 µM (active); with CP217, 10 µM (active). The Potency entry with CP192 and in the assay on CP201 was “inactive” throughout.

Consider `CCOc1cc(-c2nccc3cc(OC)c(OC)cc23)cc(OCC)c1OCC`, for which the Potency with 7G8 and in the assay with CP191 was 11.2 µM (active) in each case. In addition, the Potency entry in the assay on C2A and in the assay on CP238 was “inactive” throughout.

Consider `CN(C)CCC=C1c2ccccc2C(C)(C)c2ccccc21`, for which the Potency with 7G8 is 7.94 µM (active). Also, the Potency result with ATS189, with CP192, with CP238 and with CP247 was “inactive” in each case.

As to `CC(C)CCCCCCc1ccc(O)cc1`, the Potency in the assay on 7G8 is 8.91 µM (active). In addition, the Potency result with AA1029, with C2A, in the assay with CP185, in the assay on CP191, in the assay on CP192 and in the assay on CP194 was “inactive” in each case. The Potency entry with CP201, in the assay on CP203, with CP211, with CP215, with CP217 and with CP237 was “inactive” in each case. Further, the Potency result with CP238, in the assay on CP250 and in the assay with CP252 was “inactive” each time.

Take `CC(CN(C)C)CN1c2ccccc2Sc2ccc(C(F)(F)F)cc21` (stereo not given): the Potency was 10 µM (active) in the assay with 7G8, 11.2 µM (active) with AS120 and 8.91 µM (active) in the assay on CP191. The Potency entry with CP192 is “inactive”.

Regarding `O=[N+]([O-])c1c(Cl)cccc1-c1c[nH]cc1Cl`, the Potency result in the assay on AA1029, in the assay on AS120, in the assay on ATS189, in the assay with ATS95, with C2A and in the assay on CP185 was “inactive” each time. In addition, the Potency entry in the assay on CP191, in the assay with CP192, in the assay on CP194, in the assay with CP201, with CP203 and with CP211 was “inactive” throughout. Besides, the Potency entry in the assay with CP215, in the assay with CP217, in the assay on CP237, with CP238, with CP247 and in the assay with CP250 was “inactive” in each case. In the assay with CP252, the Potency entry is “inactive”.

As to `Cc1cc(-c2ccc(N=Nc3c(S(=O)(=O)O)cc4cc(S(=O)(=O)O)cc(N)c4c3O)c(C)c2)ccc1N=Nc1c(S(=O)(=O)O)cc2cc(S(=O)(=O)O)cc(N)c2c1O`, the Potency result in the assay on AA1029, with ATS95, in the assay with C2A, with CP191, with CP192 and in the assay on CP201 was “inactive” throughout. The Potency entry with CP203, in the assay with CP211, with CP215 and in the assay on CP252 was “inactive” throughout. Besides, in the assay on AS120, the Potency was 14.1 µM (active).

As for `COc1ccc2c(=O)c(C)c(-c3ccccc3)oc2c1CN(C)C`, the Potency result with AS120, with ATS189, in the assay on C2A, with CP185, with CP191 and with CP192 was “inactive” in each case. Further, the Potency result with CP194, in the assay on CP201, with CP203, in the assay with CP211, in the assay with CP217 and in the assay on CP238 was “inactive” throughout. The Potency entry in the assay with CP247, with CP250 and with CP252 was “inactive” throughout.

For `CS(=O)(=O)c1ccc([C@@H](O)[C@@H](COC(=O)CN)NC(=O)C(Cl)Cl)cc1`, the Potency entry in the assay with AS120, in the assay with ATS189, in the assay on CP191, with CP192, in the assay on CP247 and with CP250 was “inactive” each time.

In the case of `NC(=O)[C@@H]1CCCN1C(=O)[C@H](Cc1cnc[nH]1)NC(=O)[C@@H]1CCC(=O)N1`, the Potency result with AA1029, in the assay with AS120, with ATS189, in the assay on ATS95, with C2A and with CP185 was “inactive” in each case. Also, the Potency result in the assay with CP191, in the assay on CP192, in the assay on CP194, in the assay with CP201, in the assay with CP203 and in the assay on CP211 was “inactive” throughout. Further, the Potency result in the assay with CP215, in the assay with CP217, in the assay on CP237, in the assay with CP238, in the assay with CP247 and in the assay on CP250 was “inactive” throughout. For the same compound, in the assay with CP252, the Potency entry is “inactive”.
